Test results taken from PubChem BioAssay (NCATS).
The source made the active and inactive calls. The call rests on the fitted dose curve; in most records, active means well fitted curve in the direction sought with a large enough effect; inconclusive means small, poorly fitted or top-dose-only effect, or another doubt; inactive means no such curve, though single readings can be large or run the other way.

molecular target: Methanococcus maripaludis chaperonin (MmCpn) (UniProt Q6LX38); experiment: High-Throughput Screening for Modulators of Cytosolic Chaperonin Activity: MmCpn Primary Screen (AID 488978); conditions: Purified MmCpn ATPase activity, ADP HTRF detection, 10 min; series mostly up to 76.9 µM
Sequence (Q6LX38 1-543): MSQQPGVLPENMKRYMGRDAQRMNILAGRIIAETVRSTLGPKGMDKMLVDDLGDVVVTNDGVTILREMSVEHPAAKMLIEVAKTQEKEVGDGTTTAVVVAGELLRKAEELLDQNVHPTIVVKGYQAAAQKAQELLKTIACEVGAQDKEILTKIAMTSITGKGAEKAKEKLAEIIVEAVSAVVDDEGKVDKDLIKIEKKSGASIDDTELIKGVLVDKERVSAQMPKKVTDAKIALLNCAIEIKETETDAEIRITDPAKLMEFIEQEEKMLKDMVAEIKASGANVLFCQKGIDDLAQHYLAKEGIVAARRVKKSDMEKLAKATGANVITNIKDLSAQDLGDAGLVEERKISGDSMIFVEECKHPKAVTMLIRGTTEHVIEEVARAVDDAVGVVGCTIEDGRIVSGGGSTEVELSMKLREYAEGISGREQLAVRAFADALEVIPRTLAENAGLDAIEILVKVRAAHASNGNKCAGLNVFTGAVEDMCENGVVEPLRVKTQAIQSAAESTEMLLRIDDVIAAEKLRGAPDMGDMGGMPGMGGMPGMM
Text: Chaperonins are key components of the cellular chaperone machinery. These large complexes consist of two stacked 7-9 membered rings, each containing a central cavity. Substrates are folded within the cavity in an ATP-dependent manner. TRiC is a complex of eight different, essential proteins. As each of the genes encoding the eight subunits is essential for cell viability and no protocol has been developed to overexpress this enzyme to high levels, several groups have turned to the archaeal homolog of TRiC from Methanococcus maripaludis (MmCpn) as a model system for the study of the type II chaperonin family.
MmCpn was kindly provided by the laboratory of Judith Frydman.
1. Dispense 1.5 ul enzyme of either TriC at 100 nM or MmCpn at 50 nM final concentration.
2. Transfer 23 nl of compound to plate, incubate 5 min at RT.
3. 1.5 ul ATP at 30 uM at final concentration dispensed into plate.
4. Incubate for 10 minutes at 37C (MmCPN), 30C (TriC).
5. 3 ul of the Cisbio ADP Transcreener HTRF detection reagent prepared according to protocol dispensed into plate.
6. Incubate for 5 minutes.
7. Read using EnVision plate reader at Excitation = 320nm and Emission = 590nm, 665nm

Compound | outcome
CC(C)N(CCC(C(N)=O)(c1ccccc1)c1ccccn1)C(C)C (stereo not given) | inactive
CCC1(c2ccc(N)cc2)CCC(=O)NC1=O (stereo not given) | inactive
O=c1[nH]oc2c1CCNC2 | inactive
O=C(CCCN1CCC2(CC1)C(=O)NCN2c1ccccc1)c1ccc(F)cc1 | inactive
Cc1ncsc1CCCl | inactive
COc1ccc2c(c1OC)C(=O)O[C@H]2[C@@H]1c2cc3c(cc2CCN1C)OCO3 | inactive
CCCCC/C=C\C/C=C\C/C=C\C/C=C\CCCC(=O)NCC(=O)O | inactive
O=C(O)CCCc1ccc(N(CCCl)CCCl)cc1 | inactive
CC(NC(C)(C)C)C(=O)c1cccc(Cl)c1 (stereo not given) | inactive
NCCc1ccc(O)cc1 | inactive
O=P1(N(CCCl)CCCl)NCCCO1 (stereo not given) | inactive
CC(C)c1cccc(C(C)C)c1O | inactive
C=C(C)[C@H]1CN[C@H](C(=O)O)[C@H]1CC(=O)O | inactive
CC(C)(C)NCC(O)c1ccccc1Cl (stereo not given) | inactive
CN1C(=O)CCS(=O)(=O)C1c1ccc(Cl)cc1 (stereo not given) | inactive
